We go through five compounds from PubChem BioAssay.

The source made the active and inactive calls. Unless noted, how the calls were made is not given here.

A short description of assay [1]: compounds binding Alexa647 anti-His antibody – biochemical, small-molecule microarray, 635 nm fluorescence, artefact control for SMM control protein annotation, primary screen (AID 1128).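 Further: score merges feature fluorescence with signal-to-noise for each printed compound spot.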 The following applies: higher = more signal.
Assay [2] deals with Human papillomavirus type 1a E7 protein (residues 1-88). In words: HPV1a E7 small-molecule binders, primary screen, biochemical, small-molecule microarray, residues 1-88, 635 nm (AID 1129). The conditions noted are these: small-molecule microarray binding, fluorescence 635 nm; higher = more signal.
The target of assay [3] is Focal adhesion kinase 1 (Homo sapiens) (UniProt Q05397). In words: PTK2 protein binding on printed compound slides – biochemical, small-molecule microarray, 635/667 nm fluorescence, BSA, DTT, primary screen (AID 1130).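 Further: composite of spot emission at 667 nm and signal to noise over triplicate slides.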 The following applies: 635 nm fluorescence, higher = more signal.
Assay [4] deals with Fibrinogen (Alexa647-labelled). The assay can be described thus: Alexa647-fibrinogen binding to printed small molecules – biochemical, small-molecule microarray, 635/667 nm fluorescence, artefact control for SMM control-protein annotation, profiling panel (AID 1131).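 Further: z-score merges 667 nm fluorescence with per-spot signal-to-noise over triplicate slides.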 The following applies: fibrinogen-A647 binding fluorescence, higher = more signal.
The target in assay [5] is Follistatin (Homo sapiens) (UniProt P19883). The assay can be described thus: FST protein binding to printed compounds – biochemical, small-molecule microarray, 635/667 nm fluorescence, primary screen (AID 1132). The conditions noted are these: 635 nm fluorescence, higher = more signal.
Assay [6] concerns the target Fibroblast growth factor 2 (Homo sapiens) (UniProt P09038). The assay can be described thus: basic fibroblast growth factor binding to printed compounds – biochemical, small-molecule microarray, 635/667 nm fluorescence, primary screen (AID 1133). The conditions noted are these: FGF2, fluorescence 635/667, higher = more signal.
Assay [7] can be described thus: JC-1 mitochondrial potential readout, lung cancer cells – cell-based, A549, JC-1 fluorescence, basal, 24 h, 100 nL, profiling panel (AID 1138).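 Further: A549 lung adenocarcinoma cells under basal conditions with no added stimulus; test concentration not given here.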 The conditions noted are these: higher = more signal.
The next assay concerns Lefty1. The assay can be described thus: Lefty1 protein binding to printed compounds – biochemical, small-molecule microarray, 635/667 nm fluorescence, primary screen (AID 1139). The conditions noted are these: fluorescence 635/667, higher = more signal.
For assay [8], the system named is wheat germ agglutinin (Triticum aestivum), Alexa647-labelled. In words: Alexa647-WGA lectin binding to printed small molecules – biochemical, small-molecule microarray, 635/667 nm fluorescence, artefact control for SMM control-protein annotation, profiling panel (AID 1140).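 Further: score merges 667 nm feature emission with signal to noise over triplicate slides.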 The conditions noted are these: WGA-A647 binding, 635 nm fluorescence, higher = more signal.

Assay [9] has as its target Luciferin 4-monooxygenase (Photinus pyralis) (UniProt P08659). In words: inhibition of purified Photinus pyralis luciferase – biochemical, luminescence, purified enzyme, 2006 set, primary screen (AID 1141).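 Further: cell-free assay with purified firefly luciferase at 100 ng per well in PBS; test concentration not given here.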 The following applies: purified firefly luciferase, SteadyGlo luminescence, 30 min; higher = more signal, called active from +8 up or from −8 down.
Assay [10] relates to Wnt5a (protein binding on small-molecule microarray). The assay can be described thus: small molecules binding Wnt5a protein – biophysical, small-molecule microarray, 635/667 nm fluorescence, primary screen (AID 1142).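 Further: fluorescence read at 667 nm with signal to noise per printed feature.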 The following applies: 635 nm fluorescence, higher = more signal.
The nature of assay [11]: ATP-based viability of Huh7 replicon cells – cell-based, CellTiter-Glo luminescence, basal, 48 h, cytotoxicity control for HCV replication inhibitor project, primary screen (AID 1143).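 Further: Huh7 hepatoma cells carrying a hepatitis C replication reporter with no stimulus; test concentration not given here.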 The following applies: higher = more signal, called active from +8 up or from −8 down. For orientation: In antiviral work, replicon cells carry a viral genome segment that copies itself.
The nature of assay [12]: Pseudomonas biofilm growth suppression – PAO1 strain, BacTiter-Glo luminescence, LB-PBS, primary screen (AID 1144). The conditions noted are these: P. aeruginosa PAO1 biofilm, 12 h, higher = more signal.
Assay [13] in a line: basal CRE-LacZ reporter activity in PC12 – cell-based, unstimulated, primary screen (AID 1145). The following applies: no forskolin, luminescence, 4.5 h, higher = more signal, called active from +8 up or from −8 down.
Assay [14] in a line: forskolin-driven CRE-LacZ activity in PC12 – cell-based, CRE-LacZ reporter, forskolin-stimulated, primary screen (AID 1146).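 Further: PC12 cells with 6xCRE LacZ reporter stimulated by forskolin 10 µM; beta-galactosidase reporter signal reflecting CREB driven transcription.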 The following applies: luminescence, 4.5 h, higher = more signal, called active from +8 up or from −8 down.
Assay [15] deals with Streptavidin (Streptomyces avidinii) (UniProt P22629). The assay can be described thus: compounds binding control protein streptavidin – biophysical, small-molecule microarray, 635/667 nm fluorescence, artefact control for SMM compound annotation, primary screen (AID 1147).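 Further: signal reflects streptavidin binding to arrayed compounds as a control protein.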 The conditions noted are these: higher = more signal.
Assay [16] can be described thus: probe aInhba binding on compound microarray – biochemical, small-molecule microarray, 635/667 nm fluorescence, primary screen (AID 1148).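 Further: score merges 667nm spot fluorescence with signal-to-noise for antibody binding to printed compounds.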 The conditions noted are these: higher = more signal.
The target in assay [17] is Torsin-1A (Homo sapiens) (UniProt O14656). The assay can be described thus: TOR1A wild-type binding on microarray – cell lysate, small-molecule microarray, lysate, 635/667 nm, primary screen (AID 1149). The conditions noted are these: COS7 hTOR1A-WT lysate, 635 nm fluorescence, higher = more signal.
The target is the same in assay [18]. In words: torsin A mutant lysate binding on microarrays – cell lysate, small-molecule microarray, COS7 lysate, 635/667 nm fluorescence, primary screen (AID 1150).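 Further: score pools 667 nm emission and signal to noise measuring lysate protein binding.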 The conditions noted are these: COS7 hTOR1A mutant lysate, 635 nm fluorescence, higher = more signal.
Assay [19] relates to Sonic hedgehog protein (Shh). The assay can be described thus: Sonic hedgehog microarray binding compounds – biochemical, small-molecule microarray, 635/667 nm fluorescence, primary screen (AID 1151).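 Further: Shh protein binding to compounds spotted on small-molecule microarray slides; score combines spot fluorescence intensity with signal-to-noise across triplicate slides.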 The conditions noted are these: 635 nm fluorescence, higher = more signal.

Chain of Focal adhesion kinase 1 (Homo sapiens) (Q05397 whole entry, looked up): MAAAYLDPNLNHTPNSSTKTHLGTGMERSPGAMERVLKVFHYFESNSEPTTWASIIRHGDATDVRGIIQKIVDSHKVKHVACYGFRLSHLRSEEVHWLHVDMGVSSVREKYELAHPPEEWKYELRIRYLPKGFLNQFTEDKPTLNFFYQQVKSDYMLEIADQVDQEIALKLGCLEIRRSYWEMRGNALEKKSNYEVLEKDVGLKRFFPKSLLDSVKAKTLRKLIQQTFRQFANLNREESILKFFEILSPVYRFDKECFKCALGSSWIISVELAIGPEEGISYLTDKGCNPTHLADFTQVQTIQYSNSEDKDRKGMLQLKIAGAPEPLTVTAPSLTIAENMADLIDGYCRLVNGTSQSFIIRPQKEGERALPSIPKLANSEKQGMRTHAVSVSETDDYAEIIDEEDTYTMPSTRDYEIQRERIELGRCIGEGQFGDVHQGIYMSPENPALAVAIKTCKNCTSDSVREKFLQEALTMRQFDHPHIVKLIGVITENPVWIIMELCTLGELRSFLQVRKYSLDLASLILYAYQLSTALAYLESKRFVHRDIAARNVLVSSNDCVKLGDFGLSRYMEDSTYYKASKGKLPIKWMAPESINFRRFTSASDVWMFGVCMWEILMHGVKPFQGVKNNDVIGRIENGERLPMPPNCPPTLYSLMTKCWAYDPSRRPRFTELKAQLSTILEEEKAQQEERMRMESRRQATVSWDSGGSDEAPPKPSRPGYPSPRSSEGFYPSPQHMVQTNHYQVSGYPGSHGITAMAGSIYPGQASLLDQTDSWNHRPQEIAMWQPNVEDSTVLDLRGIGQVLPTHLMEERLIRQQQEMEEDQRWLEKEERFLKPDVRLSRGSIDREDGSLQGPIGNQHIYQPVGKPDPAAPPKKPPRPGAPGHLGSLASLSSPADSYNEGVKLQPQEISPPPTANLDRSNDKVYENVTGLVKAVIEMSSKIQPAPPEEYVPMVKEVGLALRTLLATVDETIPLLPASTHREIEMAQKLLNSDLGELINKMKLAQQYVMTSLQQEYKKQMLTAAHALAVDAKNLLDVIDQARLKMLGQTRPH
Chain of Follistatin (Homo sapiens) (P19883 whole entry, looked up): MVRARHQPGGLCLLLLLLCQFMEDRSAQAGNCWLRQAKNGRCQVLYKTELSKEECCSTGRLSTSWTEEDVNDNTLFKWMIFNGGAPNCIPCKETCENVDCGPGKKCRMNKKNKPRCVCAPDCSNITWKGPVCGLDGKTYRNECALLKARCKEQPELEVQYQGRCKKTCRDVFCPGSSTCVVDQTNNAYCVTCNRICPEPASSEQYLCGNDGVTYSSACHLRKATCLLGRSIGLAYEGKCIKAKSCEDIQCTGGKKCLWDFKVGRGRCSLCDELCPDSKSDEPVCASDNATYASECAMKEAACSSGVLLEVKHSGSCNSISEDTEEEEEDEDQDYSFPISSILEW
Chain of Torsin-1A (Homo sapiens) (O14656 whole entry, looked up): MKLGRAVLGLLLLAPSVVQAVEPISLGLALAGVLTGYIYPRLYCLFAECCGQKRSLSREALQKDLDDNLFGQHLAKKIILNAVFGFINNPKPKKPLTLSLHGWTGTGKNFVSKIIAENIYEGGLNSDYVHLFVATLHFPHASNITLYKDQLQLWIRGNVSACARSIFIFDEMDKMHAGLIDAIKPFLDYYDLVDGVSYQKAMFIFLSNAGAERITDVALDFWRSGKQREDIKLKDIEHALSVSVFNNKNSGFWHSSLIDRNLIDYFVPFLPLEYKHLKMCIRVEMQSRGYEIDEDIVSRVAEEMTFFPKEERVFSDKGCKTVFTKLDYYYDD
Chain of Streptavidin (Streptomyces avidinii) (P22629 whole entry, looked up): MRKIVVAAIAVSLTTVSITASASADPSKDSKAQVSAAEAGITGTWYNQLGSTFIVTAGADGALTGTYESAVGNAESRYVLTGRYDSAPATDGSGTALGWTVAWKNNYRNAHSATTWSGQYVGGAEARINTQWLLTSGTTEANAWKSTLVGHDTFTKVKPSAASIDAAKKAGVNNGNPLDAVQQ
Chain of Luciferin 4-monooxygenase (Photinus pyralis) (P08659 whole entry, looked up): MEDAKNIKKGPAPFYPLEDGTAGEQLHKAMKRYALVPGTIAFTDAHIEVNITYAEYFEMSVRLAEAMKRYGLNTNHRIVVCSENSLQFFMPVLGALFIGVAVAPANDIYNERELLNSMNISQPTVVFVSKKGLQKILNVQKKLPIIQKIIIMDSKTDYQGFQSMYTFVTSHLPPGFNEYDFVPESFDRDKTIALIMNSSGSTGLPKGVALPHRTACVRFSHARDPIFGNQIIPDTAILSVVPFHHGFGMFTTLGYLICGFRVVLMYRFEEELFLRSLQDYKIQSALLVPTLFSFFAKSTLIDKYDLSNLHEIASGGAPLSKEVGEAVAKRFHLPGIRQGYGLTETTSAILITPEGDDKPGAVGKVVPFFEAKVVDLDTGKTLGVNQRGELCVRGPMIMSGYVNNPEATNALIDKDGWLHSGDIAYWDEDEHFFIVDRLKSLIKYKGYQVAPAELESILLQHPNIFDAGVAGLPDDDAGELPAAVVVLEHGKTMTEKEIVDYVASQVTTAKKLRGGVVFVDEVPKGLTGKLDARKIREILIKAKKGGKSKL
Chain of Fibroblast growth factor 2 (Homo sapiens) (P09038 whole entry, looked up): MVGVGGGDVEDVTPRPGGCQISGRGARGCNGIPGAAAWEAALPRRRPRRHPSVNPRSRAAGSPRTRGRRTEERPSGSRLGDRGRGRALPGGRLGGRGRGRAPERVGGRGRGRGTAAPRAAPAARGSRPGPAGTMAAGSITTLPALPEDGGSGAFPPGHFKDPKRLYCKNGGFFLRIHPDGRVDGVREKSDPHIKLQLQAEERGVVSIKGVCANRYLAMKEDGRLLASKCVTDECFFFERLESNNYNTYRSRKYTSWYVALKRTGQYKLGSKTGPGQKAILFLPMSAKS

`CCC[C@@H]1C[C@@]1(CCC)[C@@H](NC(=O)c1ccccc1)c1cccc(Cl)c1`: the composite z-score in [1] was 1.52; in [2], 1.17; in assay [3], 0.535; in assay [4], 0.596; in [5], 0.219; in [6], -0.331. The composite z-score in the assay on Lefty1 is -0.544; in assay [8], 1.11; in [10], 2.05; in assay [15], 2.17; in assay [16], 1.32; with Torsin-1A (Homo sapiens) [17], 0.0875. The composite z-score is 0.512 with Torsin-1A (Homo sapiens) [18] and -1.33 in assay [19]. The z-score is 0.349 in assay [7]; 0.841 (inactive) in assay [9]; -0.246 (inactive) in assay [11]; 0.0208 (inactive) in assay [12]; 0.776 (inactive) in assay [13]; 0.485 (inactive) in assay [14].
On to `O=C(NCCN1CCOCC1)[C@@H]1c2ccccc2C(=O)N(C2CCCCC2)[C@H]1c1ccc(CO)cc1`, for which the composite z-score in [1] was 0.166; in assay [2], 0.0657; in [3] it was -0.0962; in assay [4], 0.74; in assay [5], 0.0603; in assay [6] it was -0.59. Also, the composite z-score is -0.0981 in the assay with Lefty1; -0.403 in [8]; -0.178 in [10]; 0.254 in assay [15]; -0.153 in [16]; -0.945 in the assay with Torsin-1A (Homo sapiens) [17]. Further, the composite z-score with Torsin-1A (Homo sapiens) [18] was -0.653; in assay [19] it was -0.908. For the same compound, the z-score in assay [7] is 2.27; in assay [9], -0.293 (inactive); in assay [11] it was -0.742 (inactive); in assay [12] it was 0.00698 (inactive); in [13], 0.791 (inactive); in [14] it was -0.168 (inactive).
With `COC(=O)[C@@]1(Cc2ccccc2)N=C(c2ccc(OCCCO)cc2)O[C@H]1c1ccccc1`, the composite z-score is 2.44 in [1]; 1.2 in assay [2]; 0.428 in assay [3]; -0.381 in [4]; 0.385 in [5]; 1.65 in [6]. The composite z-score in the assay with Lefty1 was -0.63; in assay [8], 0.609; in assay [10], 0.912; in assay [15], -0.369; in [16], 0.0816; with Torsin-1A (Homo sapiens) [17] it was 0.348. The figures for the composite z-score (in the assay with Torsin-1A (Homo sapiens) [18]; in assay [19]) were 1.74 and -0.0883, respectively. The z-score is -0.56 in [7]; -5.51 (inactive) in assay [9]; -4.45 (inactive) in [11]; 0.35 (inactive) in assay [12]; 1.45 (inactive) in assay [13]; -2.12 (inactive) in [14].
`COc1cc(C(O)C2C=CC3C(=O)NC(=O)C3N2Nc2ccccn2)cc(OC)c1OC` (stereo not given): the composite z-score in assay [1] was 1.26; in [2], 0.852; in assay [3] it was 0.184; in [4], 0.764; in assay [5] it was 0.169; in assay [6], 0.158. Besides, the composite z-score is -0.188 in the assay on Lefty1; 0.0705 in assay [8]; 0.147 in assay [10]; 0.0266 in [15]; 0.0448 in assay [16]; 0.366 in the assay with Torsin-1A (Homo sapiens) [17]. For the same compound, the composite z-score stood at 0.291 with Torsin-1A (Homo sapiens) [18] and 0.371 in assay [19]. The z-score in assay [7] was 0.623; in assay [9], -0.0958 (inactive); in assay [11] it was 0.969 (inactive); in assay [12], 0.0747 (inactive); in assay [13], 0.0467 (inactive); in [14], 0.329 (inactive).
As to `COCCOC(=O)N1C(=O)[C@@]2(c3ccccc31)[C@H](C(=O)N1CCc3cc(OC)c(OC)cc3C1)[C@H]1C(=O)O[C@H](c3ccccc3)[C@H](c3ccccc3)N1[C@@H]2c1ccc(OCCO)cc1`, the composite z-score worked out at 2.67 in assay [1]; 1.22 in [2]; 0.789 in [3]; 0.896 in assay [4]; 1.25 in assay [5]; 1.1 in [6]. The composite z-score came to 0.492 in the assay on Lefty1; 0.722 in assay [8]; 0.146 in assay [10]; 0.547 in assay [15]; 0.0569 in [16]; 0.0657 in the assay with Torsin-1A (Homo sapiens) [17]. Moreover, the figures for the composite z-score (with Torsin-1A (Homo sapiens) [18]; in assay [19]) were 1.21 and 1.41, respectively. Besides, the z-score was -0.382 in [7]; -1.76 (inactive) in [9]; -0.704 (inactive) in assay [11]; 0.73 (inactive) in assay [12]; 0.685 (inactive) in assay [13]; -0.653 (inactive) in assay [14].
